The values that follow come from PubChem BioAssay (EPA / NIEHS).

The structures appear in SMILES notation. The source made the active and inactive calls. Rule for the calls: active = hit-call score of the fitted dose curve at least 0.9, where 1 is the maximum; inactive = score below 0.9.

Test [1] in a line: ATG_ISRE_CIS: Attagene CIS-FACTORIAL HepG2 Assay for human Interferon Regulatory Factor 1 (IRF1) binding to an Interferon-Stimulated Response Element (ISRE) (AID 2282948). As to conditions: HepG2 ISRE cis-reporter (Attagene), mRNA transcription readout; actives raise or lower the signal. Summed up: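 Endogenous transcription factor activity read as reporter transcript abundance via RT-PCR and capillary electrophoresis. HepG2 cells transiently transfected, 24 h chemical exposure. Gain or loss fitted against DMSO baseline.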

A short description of test [2]: ATG_M_32_CIS: Attagene CIS-FACTORIAL HepG2 Assay for M32 Transcription Factor (Internal Marker) (AID 2282949).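 Note: background control marker of the multiplexed CIS panel rather than a real target.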 As to conditions: HepG2 Attagene cis-factorial M32 reporter, mRNA; actives raise or lower the signal. Summed up: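 HepG2 transfectants (cis-regulated reporter transcription units) dosed 24 h. Reporter mRNA by RT-PCR plus CE, analysed as gain or loss relative to DMSO.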

Test [3] in a line: ATG_M_06_CIS: Attagene CIS-FACTORIAL HepG2 Assay for M06 Transcription Factor (Internal Marker) (AID 2282950). The following applies: HepG2 Attagene CIS-FACTORIAL M06 internal marker reporter; actives raise or lower the signal. Summed up: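 Cells (HepG2, transiently carrying cis-driven reporter units) receive chemical for 24 h before RNA isolation. Reporter cDNA is PCR-amplified, FAM-labelled by primer extension, HpaI-digested and sized on a capillary analyser.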

In test [4] the target is Hepatocyte nuclear factor 6 (Homo sapiens) (UniProt Q9UBC0). Briefly: ATG_HNF6_CIS: Attagene CIS-FACTORIAL HepG2 Assay for human Hepatocyte Nuclear Factor 6 (HNF6) (AID 2282952). The following applies: HepG2 Attagene cis-factorial HNF6 reporter transcription; actives raise or lower the signal. A digest of the protocol: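 Endogenous transcription factor activity in human HepG2 liver cells was captured through cis-regulated reporter constructs. After 24 h treatment, reporter mRNA was measured by RT-PCR with capillary electrophoresis, and activity was fitted in both directions relative to DMSO.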

The target in test [5] is Heat shock factor protein 1 (Homo sapiens) (UniProt Q00613). The test can be described thus: ATG_HSE_CIS: Attagene CIS-FACTORIAL HepG2 Assay for human Heat Shock Transcription Factor 1 (HSE) (AID 2282953). As to conditions: HepG2 HSE cis-reporter, Attagene RNA transcription; actives raise or lower the signal. A digest of the protocol:
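Liver-derived HepG2 cells carry transiently introduced multiple reporter units governed by cis promoters. Reporter RNA measured 24 h post-dose through reverse transcription, PCR amplification, fluorescent labelling and capillary electrophoresis, normalised to DMSO.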

Test [6] can be described thus: ATG_MRE_CIS: Attagene CIS-FACTORIAL HepG2 Assay for human Metal Responsive Element (MRE) (AID 2282954). As to conditions: HepG2 MRE cis-reporter transcription, Attagene multiplex; actives raise or lower the signal. Summed up:
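Endogenous MRE-dependent transcription read as reporter mRNA in transiently transfected human HepG2 cells at 24 h. RNA reverse-transcribed, PCR-amplified, labelled and resolved by capillary electrophoresis; gain or loss relative to DMSO.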

For test [7], the target named is Hypoxia-inducible factor 1-alpha (Homo sapiens) (UniProt Q16665). Briefly: ATG_HIF1a_CIS: Attagene CIS-FACTORIAL HepG2 Assay for human Hypoxia Inducible Factor 1 (HIF1A) (AID 2282951). The following applies: HepG2 Attagene cis-factorial HIF1a reporter transcription; actives raise or lower the signal. A digest of the protocol:
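After 24 h chemical exposure of reporter-transfected HepG2 cells, reporter cDNA was PCR-amplified, labelled by 6-FAM primer extension (2 min 95 C, 20 s 68 C, 10 min 72 C), HpaI-cut (2 h, 37 C) and analysed by CE.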

The nature of test [8]: ATG_PBREM_CIS: Attagene CIS-FACTORIAL HepG2 Assay for human Phenobarbital-responsive Enhancer Module (PBREM) (AID 2282955). The following applies: HepG2 PBREM cis-reporter, Attagene multiplexed transcription; actives raise or lower the signal. A digest of the protocol:
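Measures endogenous factor action on a phenobarbital-responsive enhancer module. HepG2 transiently carrying cis reporters, 24 h treatment, mRNA read-out by RT-PCR plus capillary electrophoresis.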

Hypoxia-inducible factor 1-alpha (Homo sapiens), sequence (Q16665 whole entry, looked up): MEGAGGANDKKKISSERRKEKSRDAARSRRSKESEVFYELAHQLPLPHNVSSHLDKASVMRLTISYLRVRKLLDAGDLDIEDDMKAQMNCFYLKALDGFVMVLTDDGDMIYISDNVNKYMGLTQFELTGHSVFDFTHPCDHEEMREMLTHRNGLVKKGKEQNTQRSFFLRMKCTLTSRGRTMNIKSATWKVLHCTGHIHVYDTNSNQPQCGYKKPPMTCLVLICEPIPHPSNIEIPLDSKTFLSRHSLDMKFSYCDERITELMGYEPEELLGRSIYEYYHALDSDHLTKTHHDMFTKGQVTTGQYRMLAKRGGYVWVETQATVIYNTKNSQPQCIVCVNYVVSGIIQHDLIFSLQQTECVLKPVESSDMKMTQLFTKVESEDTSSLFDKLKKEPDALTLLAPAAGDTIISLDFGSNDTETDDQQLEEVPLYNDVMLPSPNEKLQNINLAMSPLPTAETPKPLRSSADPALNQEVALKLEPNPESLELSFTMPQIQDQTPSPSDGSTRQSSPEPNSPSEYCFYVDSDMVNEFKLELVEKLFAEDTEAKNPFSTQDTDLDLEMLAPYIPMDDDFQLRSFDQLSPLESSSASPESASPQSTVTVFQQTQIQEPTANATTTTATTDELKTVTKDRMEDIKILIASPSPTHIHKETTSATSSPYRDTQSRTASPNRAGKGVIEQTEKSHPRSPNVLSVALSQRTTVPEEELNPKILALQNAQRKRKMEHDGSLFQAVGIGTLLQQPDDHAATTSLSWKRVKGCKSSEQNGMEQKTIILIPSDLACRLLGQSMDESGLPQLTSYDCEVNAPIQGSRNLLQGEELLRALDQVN
Hepatocyte nuclear factor 6 (Homo sapiens), sequence (Q9UBC0 whole entry, looked up): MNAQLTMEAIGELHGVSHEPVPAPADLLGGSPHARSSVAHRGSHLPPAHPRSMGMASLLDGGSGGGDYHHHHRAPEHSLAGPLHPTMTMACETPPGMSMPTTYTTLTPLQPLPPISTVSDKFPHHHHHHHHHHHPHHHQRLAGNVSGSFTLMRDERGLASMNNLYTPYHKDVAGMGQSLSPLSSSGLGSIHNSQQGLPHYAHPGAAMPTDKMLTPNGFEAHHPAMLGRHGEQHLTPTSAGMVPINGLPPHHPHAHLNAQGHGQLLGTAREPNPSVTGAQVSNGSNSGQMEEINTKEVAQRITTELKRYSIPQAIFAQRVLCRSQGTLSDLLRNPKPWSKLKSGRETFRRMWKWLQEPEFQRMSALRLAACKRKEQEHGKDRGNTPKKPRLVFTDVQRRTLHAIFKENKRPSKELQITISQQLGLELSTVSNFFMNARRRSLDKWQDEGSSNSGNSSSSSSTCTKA
Heat shock factor protein 1 (Homo sapiens), sequence (Q00613 whole entry, looked up): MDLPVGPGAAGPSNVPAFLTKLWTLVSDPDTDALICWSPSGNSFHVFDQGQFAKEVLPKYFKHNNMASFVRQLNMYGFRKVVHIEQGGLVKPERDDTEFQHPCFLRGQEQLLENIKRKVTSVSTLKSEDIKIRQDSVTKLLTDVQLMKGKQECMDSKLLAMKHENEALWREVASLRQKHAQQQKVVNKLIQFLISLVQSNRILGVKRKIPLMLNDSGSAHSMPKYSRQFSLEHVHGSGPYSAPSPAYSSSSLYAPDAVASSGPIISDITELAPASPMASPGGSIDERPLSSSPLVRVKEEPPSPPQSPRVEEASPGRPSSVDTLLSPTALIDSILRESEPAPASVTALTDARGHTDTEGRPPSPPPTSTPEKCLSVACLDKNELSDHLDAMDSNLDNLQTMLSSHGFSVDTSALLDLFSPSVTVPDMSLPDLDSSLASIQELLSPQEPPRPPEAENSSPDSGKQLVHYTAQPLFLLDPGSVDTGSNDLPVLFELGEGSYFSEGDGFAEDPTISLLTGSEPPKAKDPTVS

`C[C@H]1C[C@H]2[C@@H]3CCC4=CC(=O)C=C[C@]4(C)[C@@]3(F)[C@@H](O)C[C@]2(C)[C@@]1(O)C(=O)COP(=O)(O)O`: the result in test [1], in test [2], in test [3], in test [4], in test [5] and in test [6] was inactive.

With `OCCOc1cccc(OCCO)c1`, the result in test [1], in test [2], in test [3], in test [7], in test [6] and in test [8] was inactive.

`c1ccc2[nH]ccc2c1`: the outcome in test [1], in test [2], in test [3], in test [4], in test [5] and in test [6] was inactive.

For the molecule `CN1[C@@H]2CC(OC(=O)[C@H](CO)c3ccccc3)C[C@H]1[C@@H]1O[C@@H]12` (some centres undefined), the result in test [1], in test [2], in test [3], in test [6] and in test [8] was inactive.

In the case of `CC1(C)[C@H]2CC[C@]1(C)[C@H](O)C2`, the molecule was classed as inactive in test [1], in test [2], in test [7], in test [4], in test [5] and in test [6]. Also, the outcome in test [8] was inactive.

As a reminder, the AC50 is the concentration giving half of the maximal activity seen. Turning to `CC(CN1c2ccccc2Sc2ccccc21)N(C)C` (centres undefined), the molecule was called inactive in test [1], in test [2], in test [3], in test [4], in test [5] and in test [8]. Besides, the AC50 in test [6] is 40.7 µM (active).

As for `CC(C)(C)c1cc(CCC(=O)NN)cc(C(C)(C)C)c1O`, the result in test [1], in test [2], in test [3], in test [7], in test [5] and in test [8] was inactive. Also, in test [6], the AC50 is 186 µM (active).

On to `O=S(=O)(O)c1cccc2c(S(=O)(=O)O)cccc12`, for which the outcome in test [1], in test [2], in test [3], in test [4], in test [5] and in test [6] was inactive. Also, in test [8], the result was inactive.

As to `CC(C)=CCC/C(C)=C/COC=O`, the molecule was called inactive in test [1], in test [2], in test [3], in test [5], in test [6] and in test [8].

`O=CCCc1ccccc1`: the result in test [1], in test [2], in test [3], in test [7], in test [5] and in test [6] was inactive.

On to `CCN(CC)CCOC(=O)c1ccc(N)cc1`, for which the molecule was called inactive in test [1], in test [2], in test [3], in test [4], in test [5] and in test [8].

For `CC(C)[C@H]1CC[C@@H](C)CC1=O`, the molecule was called inactive in test [1], in test [2], in test [3], in test [4], in test [5] and in test [6].

On to `CC(C)[C@@H]1CC[C@@H](C)CC1=O`, for which the molecule was classed as inactive in test [1], in test [2], in test [3], in test [4], in test [5] and in test [6].

Take `CC1COc2ccccc2N1C(=O)C(Cl)Cl` (centres undefined): the AC50 was 100 µM (active) in test [1] and 62.1 µM (active) in test [6]. The call in test [2], in test [3], in test [7], in test [5] and in test [8] was inactive.

Regarding `COc1ccc(O)cc1`, the result in test [1], in test [3], in test [7], in test [4], in test [5] and in test [6] was inactive.

For the molecule `CCn1c2ccccc2c2cc(N)ccc21`, the molecule was classed as inactive in test [1], in test [2], in test [7] and in test [4]. In test [8], the AC50 was 37 µM (active).

Regarding `CC1(C)OC[C@@H]2O[C@@]3(C(=O)O)OC(C)(C)O[C@H]3[C@@H]2O1`, the call in test [1], in test [3] and in test [4] was inactive.

For `CCCCCCCCCCCCCOS(=O)(=O)O`, the result in test [1], in test [2], in test [3], in test [4] and in test [5] was inactive.

As to `O=c1[nH]c(=O)n([C@H]2CCCO2)cc1F`, the outcome in test [1], in test [2], in test [3], in test [7], in test [5] and in test [6] was inactive. Also, the outcome in test [8] was inactive.

Consider `CCCCCC(CO)CCC` (centres undefined), for which the call in test [1], in test [3], in test [7], in test [4], in test [5] and in test [6] was inactive.

As to `CC(C)=CCO`, the molecule was classed as inactive in test [1], in test [2], in test [3], in test [4], in test [5] and in test [6].

For the molecule `CCCC(=O)OCCC(C)CCC=C(C)C` (centres undefined), the result in test [1], in test [7], in test [6] and in test [8] was inactive. Further, the concentration at half-maximal activity (AC50) in test [4] was 180 µM (active).

Consider `CCCCOCCOCCSC#N`, for which the result in test [1], in test [2], in test [3], in test [4] and in test [8] was inactive.

`O=C(O)CCCCCCCC(=O)O`: the molecule was classed as inactive in test [1], in test [2], in test [3], in test [4], in test [5] and in test [6]. In addition, the result in test [8] was inactive.

For the molecule `C=C[Si](OCC)(OCC)OCC`, the result in test [1], in test [7], in test [4], in test [5] and in test [6] was inactive.

Regarding `CC(=O)C(=O)O`, the molecule was classed as inactive in test [1], in test [2], in test [3], in test [5], in test [6] and in test [8]. In test [7], the AC50 was 33.9 µM (active).

With `O=c1oc(=O)c2cc3c(=O)oc(=O)c3cc12`, the molecule was classed as inactive in test [1], in test [2], in test [3], in test [7] and in test [5].

Consider `Nc1ccc(S(N)(=O)=O)cc1`, for which the result in test [1], in test [2], in test [3], in test [7], in test [5] and in test [6] was inactive.

For the molecule `C=C(C)C1CCC(C)CC1O` (centres undefined), the molecule was classed as inactive in test [1], in test [2], in test [7], in test [4], in test [5] and in test [6].

With `CCOC(=O)c1ccccc1OC`, the molecule was classed as inactive in test [1], in test [2], in test [3], in test [4], in test [5] and in test [6].

With `CCCCCNCCCCC`, the call in test [1], in test [2], in test [3], in test [7], in test [5] and in test [6] was inactive. Further, the outcome in test [8] was inactive.

In the case of `O=C(O)COCCN1CCN(C(c2ccccc2)c2ccc(Cl)cc2)CC1` (centres undefined), the outcome in test [1], in test [2], in test [5], in test [6] and in test [8] was inactive.

For `CCCC[n+]1ccccc1`, the result in test [1], in test [2], in test [3], in test [7] and in test [6] was inactive.

Turning to `C=O`, the molecule was called inactive in test [1], in test [3], in test [7], in test [4], in test [5] and in test [6].

Turning to `Cc1cccc(Nc2ccccc2C(=O)O)c1C`, the call in test [1], in test [2], in test [3], in test [5] and in test [8] was inactive. Moreover, the AC50 in test [6] was 76.9 µM (active).

Turning to `Clc1sc(Cl)c(Cl)c1Cl`, the result in test [1], in test [2], in test [3], in test [7], in test [5] and in test [6] was inactive. Also, in test [8], the result was inactive.
